Data on 108 sequences can be found in PubChem BioAssay AID1508600 (Functional Genomics Laboratory (NCATS/FGL), 2020).

In all, about 53,000 sequences went through this assay and about 3,700 (7%) were called active. Many of the other results were omitted from the sample, so actives are more common in it than they were. Values without a mark were called inactive.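 The calls were made as follows: active = gene knockdowns whose robust z-score for IL-1 alpha signal is at least 2 or at most -2, so actives lie on both sides; inactive = the rest.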

This assay in a line: Components of the Cytosolic LPS Sensing Pathway: Gene Identification via Genome-wide siRNA Screen.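 Also: robust z of the log signal after scaling to non-targeting control siRNA wells of the plate.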 To be noted: RAW264.7 macrophages, IL-1a HTRF, actives lie on both sides, screened at 100 nM (by protocol), cells primed 5 h with Pam3CSK4 first. In outline:
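Three distinct siRNAs per gene were tested singly at 100 nM in RAW264.7 macrophages. Following Pam3CSK4 priming and 24 hour LipidA transfection, IL-1a secretion was read by HTRF.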
As for GGUUAUCGGUUGUACAUAUTT against Chd3, the z-score is 1.03.
As for GCCUCGAUUCACCAAGUGUTT against Ghr, the figure is -0.663.
Turning to GGGUGUAGCAUUGUCACAGTT against Olfr1133, the z-score is 2.32 (active).
As for GCCACUGUACCUUAUUGGUTT against Msrb1, the figure is 0.331; as for GGCUUCCUCAUCGAUAUAATT against Ccnh, 0.21.
The same measure for CCUAGAAAGAGGACUCAGATT against Abhd12: -0.293; for CCUUUGCCUUCAGUUUUAUTT against Pramel20: 0.864; for GGAACUCUUUUCCUAAAAUTT against Slco1a5: -0.838.
As for GCUGAAAUCCAGGAUAGAGTT against Zw10, the figure is -2.03 (active).
As to GGUUUGAAAUGAAACUUCATT against Nedd4l, the z-score is -0.0699.
In the case of GGCUCCUACCAAUCUCACUTT against Calcr, the z-score was -0.548.
In the case of CCUAAGCCCUCUAAGGCAATT against Pik3r2, the z-score is -0.753.
As for CCUAUCUCUUAGCAAAGAUTT against 2010003K11Rik, the z-score is 2.87 (active).
The same measure for GCACAACAUCACGGUGAACTT against Adcy5: -0.672; for CGUUUGACCAAAACAGAAUTT against Fbxw10: 0.709; for GCAAUUCCUCUUUUAGUCCTT against Spag6l: -1.38.
As for GGCCUUCACUGGUUAAAAUTT against Ankrd6, the figure is 0.0966.
As for CGCAGGACAUUUGGUUUUGTT against Ssxb2, the figure is 2.88 (active); as for GGUCCCAGACUGAGUGAAATT against Epo, -0.302.
Take GGUUGGAAAUUGGACAGGATT against Col6a3: the z-score was 2.22 (active).
As for GGUGGAGAUCCGAAAGCAUTT against Ltk, the figure is 0.597.
As for CCGAAAGAUCAGCACAUCCTT against Olfr24, the z-score was -0.184.
The same measure for GGUGGUAAAUCGAAUUGUUTT against Tmem185b: -0.171.
The same measure for GGGAAAACCAUACAAAAUATT against Olfr228: -0.525; for GCACGGAAGACUUACGAACTT against Cstf3: 0.439.
The same measure for GCCUCACUUGAUGAAAUGGTT against Sccpdh: -2.13 (active); for GGAGUUAUUAACUGAAGAGTT against Cyp2c55: 0.0702.
On to GCAGAUCGCAAAAGAUCCUTT against Nppa, for which the z-score was 0.69.
Consider GGCUUAUCAUAUGAAGACATT against Aplp2, for which the z-score was 2.33 (active).
As to CCCUAAUUCAUUAGCUAUATT against Dhdds, the z-score was 0.111.
As for GGAAUUUCAGGAGAUACUGTT against C1qtnf12, the figure is -1.04; as for GGAGAUUGUGAGAGCCAUGTT against Kcnab3, -0.753.
As for GGAGACUUGCUAAAUGCCCTT against Fkbp7, the figure is -0.0461.
The same measure for GGAUCCAUGCUGUCAGUGGTT against Sftpa1: 2.17 (active).
Consider GCCACUCGGAGAUUUUUCATT against Slc15a4, for which the z-score is -0.6.
As for “CGGCUUUGAAGUGGUGUAUTT against Smad9”, the figure is 1.66.
On to GGCGGUGAAGUCUAAGGCATT against H1f5, for which the z-score is 1.54.
In the case of CCAUUGAGGUAAUGUUUGATT against Rmnd1, the z-score is 0.978.
As for GUACACCACAAUCCUCACCTT against Olfr677, the z-score is -0.0852.
For the sequence GCUUAUAAAAGACUUACUGTT against Sec24b, the z-score was 0.414.
The same measure for GGACCAAUUGGAUCCUUUUTT against Olfr1340: -1.6; for GCCUGAUUGACUUAGAGUCTT against Eps8: 0.821; for CCUACAUCAGGUCAGCAAGTT against Mrto4: 1.26.
As for GGAAAAACUACCAAGAGGATT against Pigp, the figure is 2.32 (active); as for GCAAAACUUCGGAUAGUCATT against Gak, 0.382; as for GGAAUUUGAGAUUGAAUGUTT against Katnbl1, 0.478.
The same measure for GGUUCAAGUGACCAAGUUCTT against Odf3: -0.487; for GGGUGUGCUUCAUAUCAAATT against 2210407C18Rik: 0.812.
In the case of GGGAAGGGAUCCUAUAUUUTT against Lsm12, the z-score was 0.158.
The same measure for GGAACAAAUCCUGGAACUGTT against Zfp449: 1.15.
The same measure for GGAGAUCUCCAUCAUCACCTT against Usp50: -1.52; for GGGAAGUUGUCUGACUAUUTT against Cyc1: 0.225.
The same measure for GGAAUAUCCGUAAUAACUATT against Grin2b: 2.82 (active); for GCAAGUGGAGUUUAUUGAUTT against Dbndd2: -0.0399; for GCACUUCGAAGAAAUAAAATT against Ahsa2: 0.396.
As for GCCCAAACGAAAAAUGGCCTT against Abl1, the z-score is 2.95 (active).
As for GACAUAUUUGGGUUUCUAATT against Vmn1r15, the figure is -0.645.
Regarding GCUCAUGUAGGAUGUAUAUTT against Olfr146, the z-score was -0.483.
The same measure for GCUGAAGGGUCUCGUAUUGTT against Hes2: 0.262; for GGCACCUGUUAAAAAUGAATT against Prag1: -0.771; for CGGACUCUGUGUUCUUAGATT against Alg3: 2.68 (active).
For the sequence GCUGAUUGAGCAUCCGAUGTT against Ggt1, the z-score is 2.78 (active).
The same measure for GGUACUUGUACUAAUCGCUTT against Lpcat2: 0.683; for GGAACUAGUCUGGUGAACUTT against Apoa2: -1.35.
As for GCAUCUACCUUCUAUUACUTT against Gpsm1, the figure is 0.533; as for GGCAGACAUAAGGCUUUCUTT against Olfr1056, -0.754.
As for GGAUCUUUACAUCUCUAACTT against Krtap31-1, the figure is 1.58; as for CGGGAAACUUAGGUAUGAUTT against Olfr1009, -3.05 (active).
For CCUCCCAGUACACUUGAAATT against Cox7a1, the z-score is 0.0752.
The same measure for GGGCCAGAAGAAGAGUCGATT against Mllt6: -0.304.
The same measure for CGGGAAGAGUACUUGUUUUTT against Cfl1: 0.153; for GGUCGUAAAAAUUGAAAUCTT against Lhcgr: 0.169.
The same measure for GGUUUAAGCUUUUUGUGGATT against D130079A08Rik: 0.0133; for CCUUAGGACAAGUAUUCUGTT against Cbx6: 0.47.
For GCUUUGUUGGGAGUGAAAUTT against Olfr728, the z-score is -2.11 (active).
The same measure for CCUAGUAAUCAGUUUGAAUTT against Ak4: 1.17; for GGUUCAAGGCAACACUGUGTT against Ankrd13d: -1.54.
The same measure for GCACCAAUAUUAGGCUGACTT against Noct: 1.73; for GGCGAUGUGAAAAUCUUAATT against Xpnpep2: 3.65 (active).
The same measure for GCCGAUACUUGAGCCAGUUTT against Srd5a1: 0.477; for GCUUCCUUAUUGACAAUGGTT against Rbm19: 0.596; for CCUUAGGAUCGUCUUAUUATT against Zic2: 0.619.
Turning to GGCAGUAGUUAGCAAAUAUTT against Ska1, the z-score was -1.24.
As for GCAUGCUUUCUGAAUACAATT against Cdk8, the figure is 2.17 (active); as for GGCUUGAAUCACCAACCAGTT against Sgcz, 0.224.
As to GCGUAUUACAGACAGUGACTT against Izumo1, the z-score is 0.023.
Consider GGUAAAGAAAUCCUUCAAATT against Syt6, for which the z-score was 2.1 (active).
Take GGGAAAGACUGGAAAUCUUTT against Tmod3: the z-score was 0.515.
The same measure for GCUUUAGAUACGUGAUUAGTT against Desi2: -0.125.
The same measure for GGUCAGUCAACAUGAACUUTT against Acad9: 0.0973; for GGAGAGUAAAACCAAUACATT against Fam76a: -0.0433; for GGGCAUAUUUGGAAUCUGATT against Rtn4: 2.51 (active).
As for GCGAAGACGGAAGCAUAUUTT against Emc8, the figure is 0.12; as for GGCACAAAAGAAGAUCCUGTT against Tnfaip8, -1.53.
Turning to GGUUCUUUCCAAACAAGAGTT against Evc, the z-score was 1.1.
In the case of GGGUAUUGCUGGACAACGUTT against Col1a1, the z-score was 3.85 (active).
The same measure for GGUUAUUCAAAAAUGCAACTT against Rcor1: -0.559; for UGGCCACGACCCUGAACUUTT against Ghrhr: 0.56.
As for GGAAGCCUACCUUUAUAUUTT against Slc2a3, the figure is 0.458; as for CGGCUAAGGAAAAAUGUGATT against Nr1h4, -1.26.
The same measure for GCCCUUUUCAUUCUCCAGATT against Zdhhc25: 4.39 (active).
Turning to CCCACCUUCCGACUUGAAUTT against Col12a1, the z-score was -1.12.
GGUGAAAAGAUCAGAAUACTT against Fahd1: the z-score was -1.03.
Take GGCUCUGAACAGCAUUGACTT against Mdfi: the z-score was -0.521.
The same measure for GGUCAUCUCAGACCUCCUCTT against Pde6a: -0.275; for CGAAUUAUGGCACCGUCAATT against P2rx7: -0.647; for GGUGGAGGAUUUUUCAGAUTT against Hs6st2: 2.42 (active).
As for GGACUUCUAAAAAUCUCUGTT against Gabrb2, the figure is 0.746.
